Compound activity: PubChem BioAssay, several laboratories
NR3A LBD binder: modulators (binders) of human NR3A ligand-binding domain; AID 1259313; Tm shift relative to glycine control, % at 25 µM; 340,000 tested, 2.5% active; NR3A LBD differential scanning fluorimetry, Tm shift; 0% = protein alone, 100% = glycine-bound protein;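 active = melting temperature shift of at least 10% of the positive control shift, at one fixed dose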
ADAM10 inh: inhibits human ADAM10; O14672; recombinant ADAM10, EDANS/DABCYL FRET peptide cleavage, 3 h; inhibition, % at 7 µM; 370,000 tested, 0.62% active; AID 720582;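 active = inhibition above a per-campaign cutoff equal to the mean of compounds falling between control-based bounds plus 3 SD, cut at about 20% in these data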;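 also: 0% = DMSO wells while the 100% control is not disclosed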
FAS-TE inh: FAS thioesterase (human) inhibition. P49327. recombinant FAS-TE, OMFH fluorogenic substrate, fluorescence endpoint. inhibition, % at 15 µM. 360,000 tested, 0.67% active. AID 602261;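 active = compounds whose normalised, plate-corrected inhibition of enzyme fluorescence in the single-dose primary screen is 50% or more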;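 also: 0% = DMSO with enzyme and 100% = substrate without enzyme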
proKLK7 act: proKLK7 (human) activation, primary screen | purified proKLK7, EDANS-DABCYL substrate fluorescence; 100% is mature enzyme control, 0% vehicle | P49862 | 370,000 tested, 0.9% active | activation, % at 7 µM;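 active = activation above the mean of all tested compounds plus 3 SD, computed per campaign excluding outliers beyond control limits, cut at about 13% in these data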
Target sequence (P49862 whole entry, looked up): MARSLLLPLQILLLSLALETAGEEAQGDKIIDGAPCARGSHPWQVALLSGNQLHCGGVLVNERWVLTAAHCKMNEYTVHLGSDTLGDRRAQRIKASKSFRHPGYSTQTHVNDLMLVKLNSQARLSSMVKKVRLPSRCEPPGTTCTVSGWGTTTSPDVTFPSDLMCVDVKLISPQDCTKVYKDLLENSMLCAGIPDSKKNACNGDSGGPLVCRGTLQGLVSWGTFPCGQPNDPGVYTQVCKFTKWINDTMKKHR
ADAM17 inh: inhibitors of human ADAM17; P78536; recombinant ADAM17, EDANS/DABCYL FRET peptide cleavage; inhibition, % at 6.95 µM; 370,000 tested, 0.83% active;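 active = inhibition above the mean of compounds lying between control limits plus 3 SD, set per campaign, cut at about 8.5% in these data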;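 also: 0% = DMSO-only wells as the low control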
ADAM10 confirm: human ADAM10 inhibition, confirmation. shares compounds with ADAM10 inh. inhibition, % at 6.95 µM. ADAM10 QFRET peptide cleavage, EDANS fluorescence. 2,100 tested, 1% active;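 active = inhibition above about 20% chosen separately for each screening run, limit read from the data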;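 also: 0% = DMSO wells and 100% = marimastat wells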
ADAM17 counter: inhibits human ADAM17 in ADAM10 exosite counter-screen; inhibition, % at 6.95 µM; ADAM17 QFRET peptide cleavage, EDANS fluorescence; 2,100 tested, 0.5% active; shares compounds with ADAM10 inh; AID 743214;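 active = mean triplicate inhibition above the solvent-only control wells' mean plus 3 SD, cut at about 12% in these data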;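 also: 0% = DMSO wells and 100% = marimastat wells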
ADAM10 counter: ADAM10 inhibition, counter-screen for ADAM17 exosite hits; inhibition, % at 6.95 µM; shares compounds with ADAM17 inh; recombinant ADAM10, EDANS/DABCYL FRET peptide cleavage, 3 h; AID 743256; 2,900 tested, 47% active;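 active = mean inhibition over the triplicate runs exceeds the activity threshold set in the earlier primary screen, cut at about 20% in these data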;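 also: 0% = DMSO wells and 100% = marimastat wells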
ADAM17 confirm: human ADAM17 inhibition, confirmation; shares compounds with ADAM17 inh; recombinant ADAM17, EDANS/DABCYL QFRET peptide cleavage; inhibition, % at 6.95 µM; 2,900 tested, 65% active; AID 743257;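 active = mean inhibition across replicates above the hit cutoff set in the primary screen, cut at about 8.5% in these data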;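 also: 0% = DMSO wells and 100% = marimastat wells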
* = called active by the depositor; i = inactive; x = no result shown. Rows were chosen to be rich in hits. Some 4.6% of all compounds tested hit in one or more screens of this group.

SMILES | NR3A LBD binder | ADAM10 inh | FAS-TE inh | proKLK7 act | ADAM17 inh | ADAM10 confirm | ADAM17 counter | ADAM10 counter | ADAM17 confirm
Cc1cccc(Oc2cc(NC(=O)c3ccccc3)cc([N+](=O)[O-])c2)c1 | 5 | 22* | 35 | 0 | 9.0* | 7 | 2 | 17 | 12*
O=C(Nc1ccc(N2CCCC2)c(S(=O)(=O)Nc2cccc(C(F)(F)F)c2)c1)c1cccs1 | 30* | 28* | 32 | -1 | 15* | 15 | 5 | 42* | 24*
CC12CCC(C(=O)NC(c3ccccc3)c3ccccc3)(OC1=O)C2(C)C (stereo not given) | 0 | 12 | 10 | 1 | 9.1* | x | x | -5 | -1
O=C(CSc1nnc(Cc2cccs2)n1-c1ccc(Cl)cc1)Nc1ccc(OCc2ccccc2)cc1 | x | 26* | x | 0 | 14* | 13 | 3 | 23* | 16*
COc1cc(NC(=O)CSc2nc3[nH]ncc3c(=O)n2-c2ccc(Cl)cc2)cc(OC)c1 | 13* | 31* | -69 | 0 | 12* | 3 | 1 | 26* | 13*
COc1ccc(NC(=O)c2cc(-c3ccc(F)cc3OC(C)C)n[nH]2)c(OC)c1 | x | 17 | 27 | 0 | 7 | x | x | x | x
O=C(C1CCC(Cn2c(=S)[nH]c3ccccc3c2=O)CC1)N1CCN(c2ccccc2)CC1 (stereo not given) | -3 | 25* | 26 | 0 | 9.1* | 11 | 3 | 17 | 7
C[C@@H]1CCCCO[C@@H](CN(C)C(=O)Nc2ccc3c(c2)OCO3)[C@@H](C)CN([C@H](C)CO)C(=O)c2cc(NC(=O)Nc3ccc(C(F)(F)F)cc3)ccc2O1 | x | 21* | x | 0 | 9.8* | 11 | 2 | 42* | 22*
CC1(C)c2[nH]c3ccccc3c2C[C@H]2C(=O)N(Cc3cccc(F)c3)C(=O)N21 | -3 | 11 | 18 | 1 | 8 | x | x | x | x
CCCc1c(C(=O)N/N=C/c2c[nH]c3ccccc23)nnn1-c1nonc1N | x | -21 | -3 | -1 | -1 | x | x | x | x
O=S(=O)(c1ccc(NC(=S)NCCC(c2ccccc2)c2ccccc2)cc1)N1CCOCC1 | 16* | 21* | 30 | 0 | 15* | 11 | 4 | 31* | 17*
COc1ccccc1N(Cc1ccccc1)S(=O)(=O)c1cccc(C(=O)Nc2cccc(C)n2)c1 | -4 | 23* | 31 | -1 | 10* | 10 | 3 | 10 | 9.6*
O=C(Nc1sc2c(c1-c1nc3ccccc3s1)CCNC2)C(F)(F)F | x | -121 | x | x | -34 | x | x | x | x
CC(C)(C)OC(=O)[C@H](Cc1ccccc1)NC(=O)c1nc[nH]c1C(=O)NCc1ccccc1 | -21 | 25* | 18 | 0 | 12* | 8 | 2 | 31* | 17*
COc1ccc(NC(=O)Nc2ccc3c(c2)C(=O)N([C@H](C)CO)C[C@H](C)[C@@H](CN(C)C(=O)Nc2ccc(C(F)(F)F)cc2)O3)cc1 | 4 | 32* | 14 | 1 | 16* | 5 | 0 | 21* | 12*
COc1ccc(NC(=O)Nc2ccc3c(c2)C(=O)N([C@@H](C)CO)C[C@@H](C)[C@@H](CN(C)S(=O)(=O)c2cccs2)O3)cc1 | 3 | 21* | 10 | 1 | 8.8* | 0 | 0 | 19 | 12*
O=c1c2ccccc2nc(/C=C/c2cccc([N+](=O)[O-])c2)n1CCO | 0 | -2 | 9 | 0 | 1 | x | x | x | x
CN(C)c1ccc(C(CNC(=O)c2ccccc2F)c2c[nH]c3ccccc23)cc1 (stereo not given) | -12 | 11 | 18 | -1 | 6 | x | x | x | x
O=C(CN(C(=O)OCC1c2ccccc2-c2ccccc21)[C@@H](Cc1ccccc1)C(=O)O)OCc1ccc(C(=O)NCc2ccccc2)cc1 | x | 10 | x | 0 | 2 | x | x | x | x
Nc1cc(OC(=O)c2c(F)cccc2Cl)nn1S(=O)(=O)c1ccccc1 | -10 | 28* | 11 | 0 | 12* | 7 | 2 | 18 | 11*
Cc1sc2ncnc(N3CCC(C(=O)N(C)CC(=O)Nc4ccc(Cl)c(C(F)(F)F)c4)CC3)c2c1C | x | 23* | 13 | 0 | 12* | 8 | 2 | 48* | 25*
COC(=O)c1sc2nc(C)cc(C)c2c1N | -3 | i | -2 | 1 | -263 | x | x | x | x
COc1ccc(OCC(=O)NNC(=O)c2cc3ccccc3o2)cc1 | 0 | 2 | -9 | 0 | 3 | x | x | x | x
COc1cc(NC(=O)c2ccno2)cc(C(=O)Nc2cccc(C(F)(F)F)c2)c1 | 8 | 28* | 30 | 0 | 12* | 0 | 0 | 25* | 13*
COC(=O)c1cc2c(c3c4cc(OC)ccc4n(S(=O)(=O)c4ccc(OC)cc4)c13)C(=O)N(Cc1ccccc1)C2 | x | -23 | x | -3 | -7 | x | x | x | x
SMILES | NR3A LBD binder | ADAM10 inh | FAS-TE inh | proKLK7 act | ADAM17 inh | ADAM10 confirm | ADAM17 counter | ADAM10 counter | ADAM17 confirm
CC(C)(C)OC(=O)NCc1ccc(CNC(=O)c2[nH]cnc2C(=O)N[C@@H](Cc2ccccc2)C(=O)OC(C)(C)C)cc1 | -8 | 42* | 18 | 0 | 14* | 12 | 3 | 56* | 27*
O=C1NC[C@H](c2ccccc2)OC(=O)[C@@H](Cc2ccc(F)cc2)CC/C=C/C[C@H]1CC(=O)N(CCO)Cc1ccccc1 | -20 | 13 | 21 | 0 | 6 | x | x | x | x
COc1ccc([N+](=O)[O-])cc1NC(=S)NC(NC(=O)C(c1ccccc1)c1ccccc1)C(Cl)(Cl)Cl (stereo not given) | 10 | 32* | 41 | 0 | 19* | 9 | 3 | 29* | 14*
Cc1cccc2sc(NC(=O)CN(C)S(=O)(=O)c3ccc(Br)s3)nc12 | 6 | 18 | 23 | 0 | 8.8* | x | x | 44* | 24*
CCc1nc2ccc(C(=O)Nc3ccc(OC)c(OC)c3)cn2c1N(CC)Cc1cccc(Br)c1 | x | 26* | 14 | -1 | 12* | 11 | 4 | 11 | 9.8*
Cc1ccc(Sc2ccc(/C=N/O)cc2[N+](=O)[O-])cc1 | -18 | 27* | -17 | 0 | 9.7* | 6 | 3 | 27* | 15*
O=C(Nc1ccc2c(c1)OCCO2)C(c1ccnc2ccccc12)N1CCC(Cc2ccccc2)CC1 (stereo not given) | x | 37* | 35 | -1 | 19* | 14 | 4 | 13 | 10*
COc1cc(OC)c2ccc(=O)oc2c1C(CC(=O)N1CCOCC1)c1ccc2c(c1)OCO2 (stereo not given) | -1 | -61 | -2 | 0 | -11 | x | x | x | x
N#CCCn1nc(-c2ccccc2)cc1Nc1ccccc1NC(=O)C(F)(F)F | 3 | -16 | 1 | 1 | -5 | x | x | x | x
CN1C2CCCC1CC(NC(=O)c1nn(C)c3ccccc13)C2 (stereo not given) | x | -12 | x | 0 | -5 | x | x | x | x
COc1ccc2c(c1)[C@@]1(OCCC=C[C@H]1C)C(=O)N2Cc1ccc(F)cc1 | x | -17 | x | -1 | -7 | x | x | x | x
